Screening data as filed in PubChem BioAssay.
The list is not random: actives were taken first. Their share in the collection is about 28%.
CYP2C9 inhib = blocks human cytochrome P450 2C9 | P11712 | CYP2C9 Supersomes, luciferin-H conversion, luminescence | inhibition, % at 5 µM | hit rate 20% among 96,000;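 active = blocking of liver enzyme CYP2C9 beyond about 50% at 5 µM, limit read from the data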
Mac1 fbg enh = increases human CD11b/CD18 adhesion to fibrinogen | P05107+P11215 | K562 CD11b/CD18 adhesion to fibrinogen, ATPlite luminescence | activation, % at 10 µM | hit rate 0.07% among 93,000 | AID 1499;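 active = 10 µM primary screen giving 50% or more activity, confirmed by 40% or more on retest at that dose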
CYP2C19 inh = human CYP2C19 inhibition; P33261; CYP2C19 Supersomes, luciferin-H EGE luminescence, 30 min; inhibition, % at 5 µM; hit rate 21% among 96,000;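 active = CYP2C19 inhibition above a set limit at 5 µM in the primary screen, cut at about 50% in these data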;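 also: plate controls were negative control wells for no effect and 2.5 mM tranylcypromine positive control for full effect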
CD11b adhes inh = blocks human CD11b/CD18 adhesion to fibrinogen. inhibition, % at 10 µM. hit rate 0.54% among 93,000. AID 1497. K562 CD11b/CD18 adhesion to fibrinogen, ATPlite luminescence; Mn2+ added to activate the integrin. P05107+P11215;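 active = primary inhibition of 50% or more at 10 µM, then 40% or more on retest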
CYP2C19 activ = increases human CYP2C19 enzyme activity. recombinant CYP2C19, luciferin-H EGE luminescence; stronger effect = higher value; 0 = fully inhibited enzyme, 1 = untreated enzyme. P33261. AID 1025. 96,000 tested, under 10 active. activation factor at 5 µM;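 active = activation factor of at least 2 at 5 µM in the primary screen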;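 also: 0 = wells with 2.5 mM tranylcypromine and 1 = vehicle-only wells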
CYP2C9 activ = increases human cytochrome P450 2C9 activity. P11712. recombinant CYP2C9, luciferin-H conversion, luminescence; stronger effect = higher value; factor 1 = untreated enzyme, 0 = blocked. activation factor at 5 µM. hit rate 1.4% among 96,000;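 active = activation factor of 2 or more for CYP2C9 at a 5 µM dose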;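 also: 0 = sulfaphenazole-blocked wells and 1 = vehicle-only wells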
An asterisk follows results filed as active; . = no result shown.

SMILES	CYP2C9 inhib	Mac1 fbg enh	CYP2C19 inh	CD11b adhes inh	CYP2C19 activ	CYP2C9 activ
COc1ccc(-c2csc(NC(=O)CN3C(=O)CCC3=O)n2)cc1OC	.	-6	.	5	.	.
Cc1cc(C)nc(SCc2nnc(SCC(=O)N3CCCc4ccccc43)o2)n1	6	-1	80*	-18	0.2	0.9
O=C(Cn1cc(C(F)(F)F)cc(Cl)c1=O)Nc1cc(S(=O)(=O)N2CCOCC2)ccc1Cl	.	-1	.	-5	.	.
Cc1ccc(S(=O)(=O)NCCN=C(CN2CCCC2)NS(=O)(=O)c2ccc(C)cc2)cc1	97*	-1	26	14	0.7	0
N#CC1=C(Nc2ccccc2)SC=C(c2ccc(Cl)c(Cl)c2)N=C1N1CCOCC1	22	.	1	.	1	0.8
Cc1ccc(-n2c(SCC(=O)Nc3ccc4cn[nH]c4c3)nnc2-c2ccco2)cc1	46	-1	10	-1	0.9	0.5
CC(C(=O)NCC1CCCO1)N(C(=O)c1snc(C(N)=O)c1N)c1cccc(F)c1 (stereo not drawn)	26	-1	16	11	0.8	0.7
Cc1cc(Cl)ccc1OCCCC(N)=O	12	2	40	-8	0.6	0.9
Nc1nc(SCC(=O)N2CCCc3ccccc32)[nH]c(=O)c1-c1ccccc1	51*	0	46	-4	0.5	0.5
Cc1c(C(=O)Nc2ccncc2)oc2c1C(=O)CC(C)(C)C2	94*	1	99*	-6	0	0.1
NS(=O)(=O)c1cccc(NC(=O)COC(=O)c2cc(-c3ccc(Cl)cc3)nc3ccccc23)c1	.	1	.	8	.	.
COc1ccc(C2C(C#N)=C(N)OC3=C2C(=O)CC(C)C3)c(OC)c1OC (stereo not drawn)	58*	4	10	-6	0.9	0.4
CCCOc1ccc(S(=O)(=O)NCCCN2CCOCC2)c2ccccc12	-7	-6	99*	6	0	1.1
CCN(CC(=O)Nc1cc(C)nn1-c1nc(C)cc(C)n1)Cc1ccccc1	83*	-2	69*	9	0.3	0.2
COc1cccc(NS(=O)(=O)c2ccc3[nH]cc(C(=O)NCCC(C)C)c(=O)c3c2)c1	70*	-1	13	-1	0.9	0.3
Clc1cccc(CSc2nccn2-c2ccccc2)c1	16	.	73*	.	0.3	0.8
Cc1ccc(S(=O)(=O)N2CCN(C(=O)c3nn(C(C)C)c(=O)c4ccccc34)CC2)cc1C	59*	1	38	9	0.6	0.4
CCCCCOc1ccc(NC(=O)C2OC3OC(C)(C)OC3C3OC(C)(C)OC23)cc1 (stereo not drawn)	.	-5	.	-14	.	.
Cc1cccc(-n2nnc3cnn(C)c3c2=O)c1	-1	.	14	.	0.9	1
CC(=O)c1c(C)[nH]c(C(=O)OCC(=O)NCCc2ccc(Cl)cc2)c1C	87*	0	87*	-21	0.1	0.1
CC1(C)Cc2cccc(OCC(=O)Nc3cccnc3Cl)c2O1	-116	-4	98*	-20	0	2.2*
O=C(c1cccs1)N(CC1CCCO1)c1nc(-c2ccccc2)cs1 (stereo not drawn)	89*	1	95*	6	0	0.1
O=C(NCC1CCCCC1)C1CCCN(C(=O)NC2CCCCC2)C1 (stereo not drawn)	16	0	6	-8	0.9	0.8
O=c1c2ccccc2nnn1CSc1nnc2sc3ccccc3n12	-74	-3	20	1	0.8	1.7
O=C1/C(=C/c2ccccc2)CCCc2ccccc21	6	-2	15	13	0.9	0.9
SMILES	CYP2C9 inhib	Mac1 fbg enh	CYP2C19 inh	CD11b adhes inh	CYP2C19 activ	CYP2C9 activ
Cc1c(NC(C)c2cc(Cl)ccc2O)c(=O)n(-c2ccccc2)n1C (stereo not drawn)	68*	1	96*	-35	0	0.3
C=CCn1c(SCC(=O)NC2CCS(=O)(=O)C2)nc2sc(CC)cc2c1=O (stereo not drawn)	42	-1	5	-2	0.9	0.6
CCN(CC)S(=O)(=O)c1cccc(C(=O)N[C@H](C(=O)O)C(C)C)c1	-6	1	-16	-3	1.2	1.1
Cn1c(Cc2csc(N)n2)nnc1SCC(=O)NCc1ccccc1	2	-1	8	10	0.9	1
Cc1ccc(C2CC(C(F)(F)F)n3nc(C(=O)NCc4ccco4)cc3N2)cc1 (stereo not drawn)	5	-2	36	0	0.6	0.9
O=C(NCCOc1ccccc1)C(c1ccccc1)c1ccccc1	21	1	12	-2	0.9	0.8
CCC(CO)Nc1ncnc2c1cnn2-c1ccc(Cl)cc1 (stereo not drawn)	65*	-3	46	19	0.5	0.3
CCC(C)(C)NC(=O)Cc1ccc(C)cc1	6	2	44	-18	0.6	0.9
CCC(=O)Nc1sc2c(c1C#N)CCCCC2	3	-6	24	20	0.8	1
COc1ccc(C(N)CCc2ccco2)cc1 (stereo not drawn)	14	7	30	-2	0.7	0.9
COc1ccc(CCn2c(C)cc(C(=O)CSc3nnnn3-c3ccccc3)c2C)cc1	-140	-1	16	0	0.8	2.4*
COCC(=O)N(C)c1nnc(-c2cnc(C)cn2)s1	7	1	1	0	1	0.9
Cc1cccc(S(=O)(=O)Nc2cccc(-c3cn4ccsc4n3)c2)c1	91*	-3	80*	-2	0.2	0.1
CCOC(=O)c1cc(C)n(-n2cnnc2)c1C	-22	-2	-18	14	1.2	1.2
CCCNS(=O)(=O)c1ccc(CCC(=O)N2CCN(c3ccc(OC)cc3)CC2)cc1	87*	1	80*	4	0.2	0.1
CSc1nc2sc3c(c2c(=O)n1C)CCC(C)C3 (stereo not drawn)	17	.	5	.	1	0.8
CC1Cc2nc(SCC(=O)c3ccccc3)n(Cc3ccccc3)c(=O)c2S1 (stereo not drawn)	97*	3	47	-11	0.5	0
CCCc1nn(C)c2c1C(c1ccncc1)C(C#N)=C(N)O2 (stereo not drawn)	72*	1	49	-2	0.5	0.3
Cc1cc(Br)ccc1OCc1nc(-c2cccnc2)no1	-10	-1	40	-28	0.6	1.1
Cc1nn(-c2ccccc2)c2sc(-c3n[nH]c(=S)o3)cc12	66*	-2	-6	44	1.1	0.3
O=c1[nH]c2ccsc2c(=O)n1-c1ccc(F)cc1	7	-2	11	5	0.9	0.9
Cc1cc(C)c(C#N)c(SCS(=O)Cc2ccccc2)n1 (stereo not drawn)	23	-1	68*	-16	0.3	0.8
Cc1ccc(N2C(=O)c3ccc(C(=O)N4CCN(c5ccccc5F)CC4)cc3C2=O)cc1	6	0	9	4	0.9	0.9
CCC(=O)N1CCc2cc(S(=O)(=O)NC(CC(C)C)C(=O)N3CCc4ccccc43)ccc21 (stereo not drawn)	24	10	52*	-25	0.5	0.8
CCOC(=O)c1ccc(NC(=O)c2ccc(C)c(S(=O)(=O)N3CCOCC3)c2)cc1	-15	-8	26	84*	0.7	1.1
